According to ChEMBL document CHEMBL4808148, “HDAC6 screening dataset using tau-based substrate in an enzymatic assay yields selective inhibitors and activators” (2021):
Screen size: about 5,600 compounds; about 390 (7%) showed an effect of 50% or more. Shown is part of a subset that was picked to be rich in strong results.

The compounds below were run against T1, Protein deacetylase HDAC6 (Homo sapiens) (UniProt Q9UBN7). Settings: at 10 µM.
T1 sequence (whole entry): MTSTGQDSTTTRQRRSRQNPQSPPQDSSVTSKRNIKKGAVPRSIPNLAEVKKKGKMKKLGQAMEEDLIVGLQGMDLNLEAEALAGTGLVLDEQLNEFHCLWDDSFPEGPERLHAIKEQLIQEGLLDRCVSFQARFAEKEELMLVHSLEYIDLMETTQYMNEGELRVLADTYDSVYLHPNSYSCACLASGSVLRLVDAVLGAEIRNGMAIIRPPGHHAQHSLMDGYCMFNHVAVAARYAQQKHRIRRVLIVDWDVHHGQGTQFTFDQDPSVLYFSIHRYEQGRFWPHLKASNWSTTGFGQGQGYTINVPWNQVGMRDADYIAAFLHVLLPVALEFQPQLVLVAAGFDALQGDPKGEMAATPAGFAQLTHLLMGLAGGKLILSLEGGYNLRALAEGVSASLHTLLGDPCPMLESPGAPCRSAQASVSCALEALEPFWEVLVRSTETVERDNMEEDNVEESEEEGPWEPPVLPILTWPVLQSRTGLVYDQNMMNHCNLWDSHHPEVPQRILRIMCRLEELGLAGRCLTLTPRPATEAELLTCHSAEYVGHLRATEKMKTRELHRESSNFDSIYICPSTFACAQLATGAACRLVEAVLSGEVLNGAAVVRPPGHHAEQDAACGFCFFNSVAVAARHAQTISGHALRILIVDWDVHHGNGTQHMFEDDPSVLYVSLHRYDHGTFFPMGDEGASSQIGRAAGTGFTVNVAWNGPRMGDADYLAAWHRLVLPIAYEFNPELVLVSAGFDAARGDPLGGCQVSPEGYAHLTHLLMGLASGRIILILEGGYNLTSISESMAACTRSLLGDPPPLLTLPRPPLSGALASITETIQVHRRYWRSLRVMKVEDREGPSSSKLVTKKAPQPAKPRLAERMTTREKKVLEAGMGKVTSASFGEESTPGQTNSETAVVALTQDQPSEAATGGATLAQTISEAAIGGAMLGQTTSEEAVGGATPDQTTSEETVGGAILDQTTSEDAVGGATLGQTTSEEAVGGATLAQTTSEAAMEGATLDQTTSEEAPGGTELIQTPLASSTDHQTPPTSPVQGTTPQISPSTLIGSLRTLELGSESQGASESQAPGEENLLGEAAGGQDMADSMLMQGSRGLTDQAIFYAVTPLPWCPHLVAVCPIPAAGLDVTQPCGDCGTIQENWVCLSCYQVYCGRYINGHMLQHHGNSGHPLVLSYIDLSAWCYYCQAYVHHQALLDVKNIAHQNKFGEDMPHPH

Compound	inhibition [%]
COc1cc(CCc2cc(NC(=O)c3ccc(N4C[C@@H](C)N[C@@H](C)C4)cc3)n[nH]2)cc(OC)c1	2.96
Cc1cc(C)c2c(N)c(C(=O)NCc3ccc(Cl)cc3)sc2n1	16.5
CC[C@H](C)[C@H](N)C(=O)O	9.28
O=C(O)CCc1nc2ccccc2[nH]1	10.6
COc1ccc(CC(=O)NC(N/C(=N/C#N)Nc2cccc3ncccc23)C(C)(C)C)cc1OC (stereo not drawn)	17.5
C=CCSCC1Nc2cc(Cl)c(S(N)(=O)=O)cc2S(=O)(=O)N1 (stereo not drawn)	12
CCCC(=O)OCOC(=O)C1=C(C)NC(C)=C(C(=O)OC)C1c1cccc(Cl)c1Cl (stereo not drawn)	44.1
C[C@]12CC[C@H](O)CC1=CC[C@@H]1[C@@H]2CC[C@]2(C)C(c3cccnc3)=CC[C@@H]12	11.3
CN(NC(=O)CC(=O)NN(C)C(=S)c1ccccc1)C(=S)c1ccccc1	1.95
COc1ccc(/C=C/C(=O)O)cc1	-4.93
CC(=O)Nc1ccc(NC(=S)NC(=O)c2ccc(C(C)(C)C)cc2)cc1	-1.57
CCCCCCCCCCCC(=O)N(CCO)CCO	14.4
C[C@@H]1OC(O)[C@H](O)[C@H](O)[C@H]1O (stereo partly drawn)	8.33
CCCCc1nc2ccn(CC(=O)N(C)C)c(=O)c2n1Cc1ccc(-c2ccccc2-c2nnn[nH]2)cc1	0.96
CC(=O)NC(C(=O)O)C(C)(C)SN=O (stereo not drawn)	2.51
N=C(N)NN=C1C=CC(=NNC(N)=S)C=C1	8.3
CN(C)C(=O)Nc1cccc(-c2ccc(N(C)C)cc2)c1	94.6
Cn1cc(CCn2cnc(-c3cnn(C)c3)c2-c2ccc(C#N)cc2)cn1	15
Cc1cc(N2CCCCC2)nc2ccccc12	12.2
COc1cc2c(cc1OC)CN(CCc1ccc(NC(=O)c3cccc4c(=O)c5cccc(OC)c5[nH]c34)cc1)CC2	59.7
O=C(Nc1ccc([N+](=O)[O-])cc1Cl)c1cc(Cl)ccc1O	93.1
Cc1nc2ccc(NC(=O)Nc3ccnc4cccnc34)cc2o1	76
O=C(O)[C@H]1O[C@H](Oc2cc3oc(-c4ccccc4)cc(=O)c3c(O)c2O)[C@H](O)[C@@H](O)[C@@H]1O	61.7
Nc1ccc2ncnc(NCCc3ccc(Oc4ccccc4)cc3)c2c1	58
COC1/C=C\OC2(C)Oc3c(C)c(O)c4c(O)c(cc(O)c4c3C2=O)NC(=O)/C(C)=C\C=C/C(C)C(O)C(C)C(O)C(C)C(OC(C)=O)C1C (stereo not drawn)	5.48
CN1CCc2cccc3c2[C@H]1Cc1ccc(O)c(O)c1-3	-6.04
Clc1ccc2c(c1)N=C(N1CCNCC1)c1ccccc1N2	0.45
NC(=O)c1cccnc1	2.11
